Only a selection was taken, and hits are over-represented in it overall.
USP2a inh = qHTS Assay for Inhibitors of Ubiquitin-specific Protease USP2a Using CHOP2 as the Reporter | AID 463254, 2010 | hit rate 0.01% among 330,000 | Ubiquitin carboxyl-terminal hydrolase 2 (Homo sapiens), O75604 | Potency, µM (top dose mostly 38.3 µM), for inactives: at the top dose activity change, negative = inhibition, actives largely listed as inhibitors | USP2 core, Ub-CHOP2 coupled fluorogenic reporter, 485/531;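 note: plate controls were DMSO wells for no effect and full inhibition by NEM control for full effect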
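USP2 core (10nM final) preincubated 30min RT with compound in 20mM Tris-HCl pH 8.0, 2mM CaCl2, 2mM beta-mercaptoethanol, 0.05% CHAPS; 25nM Ub-CHOP2 plus 25nM reporter substrate added, fluorescence (Ex485/Em531) read after 60min.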
GALK inh = qHTS Assay for Inhibitors of Human Galactokinase (GALK); hit rate 0.007% among 270,000; P51570; Potency, µM (series often up to 57.5 µM), without a hit: at the top dose activity change, negative = inhibition, actives largely listed as inhibitors; Purified GALK, Kinase-Glo residual ATP luminescence; note: % is set by controls: 0 for no effect and ±100 for the full control effect
Target sequence (P51570 whole entry, looked up): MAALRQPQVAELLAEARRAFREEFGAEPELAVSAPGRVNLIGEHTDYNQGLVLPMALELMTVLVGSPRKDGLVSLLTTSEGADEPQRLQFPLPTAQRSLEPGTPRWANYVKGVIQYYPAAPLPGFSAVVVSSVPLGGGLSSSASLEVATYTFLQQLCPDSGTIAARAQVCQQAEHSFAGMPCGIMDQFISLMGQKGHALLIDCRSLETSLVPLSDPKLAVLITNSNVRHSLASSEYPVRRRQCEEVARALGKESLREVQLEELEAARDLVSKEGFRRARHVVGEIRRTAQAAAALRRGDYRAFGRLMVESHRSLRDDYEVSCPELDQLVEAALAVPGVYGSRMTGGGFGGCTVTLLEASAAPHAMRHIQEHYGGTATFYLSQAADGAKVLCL
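Human GALK (5 nM) with 35 uM ATP and 100 uM galactose in 20 mM HEPES pH 8.0, 5 mM MgCl2, 60 mM NaCl, 1 mM DTT, 0.01% BSA. After 1 h at room temperature, leftover ATP was read by Kinase-Glo Plus luminescence.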
ClpP mod = qHTS Assay for Activators of ClpP; AID 651965, 2013; Potency, µM (titrated, usually from 57.5 µM), for inactives: at the highest dose activity change, negative = active; ATP-dependent Clp protease proteolytic subunit (Bacillus subtilis (strain 168)), P80244; purified B. subtilis ClpP, FRET peptide cleavage, 20 min; hit rate 1.9% among 340,000; active = well fitted falling curve with a large enough effect; inconclusive = small, poorly fitted or top-dose-only effect; inactive = no such curve, though single readings can be large or run the other way; note: the source files actives as falling curves though it sought activators and does not explain the sign; nearly all actives have a fitted effect of over 65% in size
Target sequence (P80244 whole entry, looked up): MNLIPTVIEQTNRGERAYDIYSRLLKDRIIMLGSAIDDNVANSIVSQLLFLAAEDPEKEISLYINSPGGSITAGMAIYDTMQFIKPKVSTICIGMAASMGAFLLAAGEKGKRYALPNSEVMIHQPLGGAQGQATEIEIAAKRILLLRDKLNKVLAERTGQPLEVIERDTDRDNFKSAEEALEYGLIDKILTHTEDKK
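Purified B. subtilis ClpP, 10 microg/mL final in Tris/HCl pH8 with KCl, BSA, glycerol and Tween-20, cleaved an Abz/nitrotyrosine-quenched decapeptide. Fluorescence (ex 320, em 430) was read at 0 and 20 min at room temperature. Delta was normalized to 5.8 microM ADEP and DMSO/no-enzyme controls.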
Eya2 inh = qHTS Assay for Inhibitors of the Phosphatase Activity of Eya2; Protein phosphatase EYA2 (Homo sapiens), O00167; recombinant Eya2, OMFP fluorescence dephosphorylation (OMFP is methylfluorescein phosphate); Potency, µM (top dose mostly 76.9 µM), for inactives: top-dose activity, negative = inhibition, hits mostly inhibitors; hit rate 0.006% among 330,000; AID 488837, 2010; note: % is set by controls: 0 for no effect and ±100 for the full control effect
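Eya2 protein (added as 0.2 uM solution) was preincubated with compound for 10 min at ambient temperature in 50 mM HEPES pH 7.5, 50 mM NaCl, 5 uM MgCl2, 0.05% BSA, 1 mM DTT. OMFP (added at 50 uM) then reacted 10 min; fluorescence read at 485/525 nm.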
Active calls of the source: *; ? = inconclusive; . = no result shown; ! = a repeat was not active; [ ] = another dose, or the depositor's remark. Unless noted, calls come from the whole dose curve; as a rule, active = well fitted inhibition curve with a large enough effect; inconclusive = small, poorly fitted or top-dose-only effect, or effect the other way; inactive = flat fitted curve, though single readings scatter. Potency is the fitted concentration of half-maximal effect.

SMILES | USP2a inh | GALK inh | ClpP mod | Eya2 inh
Cc1cc(NC(=O)CSc2nc(N)c(NC(=O)c3ccccc3F)c(=O)[nH]2)no1 | -1% | -10% | 16µM* | 4%
COc1ccc2c(CC(=O)NCCN3C(=O)S/C(=C\c4cccnc4)C3=O)coc2c1 | -4% | 12% | 13µM* | -8%
Cc1nc2scc(C)n2c(=O)c1S(=O)(=O)N1CCN(c2ccccc2)CC1 | 4% | 1% | . | 4%
Nc1c(Cl)cc(Cl)cc1C(=O)OCC(=O)N1CCCC1 | -1% | 3% | 22µM* | 5%
OCCCc1cn(Cc2ccccc2)c2ccccc12 | 4% | 3% | 18µM* | 6%
CCc1nnc(NC(=O)CSc2nc(-c3ccccc3)cc(-c3ccc(OC)cc3)c2C#N)s1 | 1% | 0% | -3% | 3%
COC(=O)c1ccc(COc2ccc3ccc(=O)oc3c2)o1 | 1% | 0% | 3% | 10%
CNc1nc(Cl)nc2c1ncn2-c1ccccc1 | . | . | 1% | .
Cc1ccc2oc(-c3cccc(NC(=O)C4CCCO4)c3)nc2c1 (stereo not given) | 1% | 0% | 28µM* | 3%
Cc1ccc(NC(=O)Cc2c(O)c3ccccc3[nH]c2=O)c(C)c1 | -2% | 0% | . | -3%
CCOc1ccc(CCNC(=O)c2ccc(C)c(N3CCCC3=O)c2)cc1OCC | 3% | -3% | 0% | 12%
Cc1ccc(-c2nc3cc(Cl)ccc3o2)cc1 | -1% | 1% | 35µM* | 6%
CCOC(=O)c1c(NC(=O)Cn2nnc(-c3ccc(Cl)cc3)n2)sc(C)c1C | 2% | 0% | 25µM* | -24%
Cc1ccc(S(=O)(=O)c2cn(C)c3cc(N4CCCC(C)C4)c(F)cc3c2=O)c(C)c1 (stereo not given) | . | . | 20µM* | .
COc1cccc2c(=O)c(C(=O)NCCc3ccccc3)c[nH]c12 | . | . | 4% | .
O=c1[nH]c2cc3c(cc2cc1C(c1nnnn1CC1CCCO1)N1CCCC1)OCO3 (stereo not given) | -5% | -3% | 32µM* | -16%
COc1ccc2[nH]c(=O)c(CN(C(=O)c3ccccn3)C3CCCCC3)cc2c1 | 1% | 4% | ? | 10%
COc1cc(OC)cc(-c2nc3ccccc3c(=O)o2)c1 | 0% | 1% | -29% | 7%
Cc1ccc(-n2c(=O)c3sccc3n(Cc3cc(=O)n4ccccc4n3)c2=O)cc1 | 2% | -3% | 32µM*! | 4%
CN(C)c1ccc(-c2noc(C3CCN(S(=O)(=O)c4cccc(Cl)c4)CC3)n2)cc1 | 2% | 0% | 20µM* | 12%
O=C(CCc1ccccc1)OCC(=O)c1ccc([N+](=O)[O-])cc1 | 2% | -1% | -2% | 11%
O=c1ccn(Cc2ccccc2)c(SCc2ccccc2)n1 | . | . | 16µM* | .
CNc1oc(-c2ccc(OCc3ccccc3)cc2)nc1C#N | 1% | 2% | 35µM* | -5%
COC(=O)c1cc(C)c(C)cc1NC1OC(CO)C(O)C1O (stereo not given) | . | . | 3.5µM* | .
COc1ccc(Cl)cc1-n1c(C)cc(C=O)c1C | 2% | -2% | 32µM* | 11%
SMILES | USP2a inh | GALK inh | ClpP mod | Eya2 inh
c1cc(CNc2ccc(N3CCOCC3)cc2)ccn1 | 1% | 5% | 32µM* | 19%
Cc1nc(C)c(C(=O)N/N=C/c2c[nH]c3ccccc23)s1 | 2% | 1% | 2% | -34%
COc1ccc(-c2nn(-c3ccccc3)cc2CO)cc1OC | 4% | 3% | 11µM* | -2%
O=C(OCCNC(=O)c1cc2ccccc2oc1=O)c1cccnc1 | 0% | 0% | ? | -9%
CCC(=O)NC1=C(C#N)C2(CCCC2)Cc2ccccc21 | -1% | 0% | 32µM* | 9%
Cn1c2ccccc2c2nnc(SCCN3CCOCC3)nc21 | 0% | 0% | 0% | ?
CCOC(=O)CSCC(=O)N1N=C(c2cccs2)CC1c1ccc(F)cc1 (stereo not given) | 0% | 0% | -20% | -6%
CSCCC(NS(=O)(=O)c1cc(C(=O)O)ccc1Cl)C(=O)O (stereo not given) | 0% | 1% | -2% | 8%
COc1ccc(-c2cc(C(=O)NCCc3ccccc3)c3c(-c4ccccc4)[nH]nc3n2)cc1 | . | . | 13µM* | .
CCN(CC)C(=O)c1[nH]cnc1C(=O)Nc1ccccc1 | -1% | . | -1% | 6%
CCOc1ccc(/C=C/c2nc3ccccc3n2S(=O)(=O)c2cccc(Cl)c2)cc1 | . | . | 4% | .
COC(=O)Nc1nnc(-c2ccccc2OC)s1 | 5% | . | 1% | 1%
O=C(N/N=C/c1ccccn1)c1cc(-c2ccc3ccccc3c2)n[nH]1 | -1% | 2% | 22µM* | -8%
O=C(COC(=O)c1ccc(Br)cc1)Nc1cccnc1Cl | 1% | . | -2% | -21%
Cn1c(O)c(N=NC(=O)CNC(=O)c2ccccc2)c2ccccc21 | 2% | -2% | . | 12%
Cn1ccnc1SCC(=O)Nc1cccc2ccccc12 | 1% | 2% | 0% | 17%
CN(CCNC(=O)c1c[nH]c2c1ccc1ccccc12)CCNC(=O)c1c[nH]c2c1ccc1ccccc12 | . | . | 28µM* | .
Cn1c(-c2ccc(Cl)nc2)nc2ccccc21 | 0% | 1% | 3% | -13%
CC1CC(Nc2ccccc2N)=CC(=O)O1 (stereo not given) | 6% | 0% | -3% | 15%
Cc1ccc(Cl)cc1N1CCN(C(=O)Cn2c(-c3cccs3)cc3cc(F)ccc32)CC1 | . | . | 8.9µM* | .
COc1ccccc1OCc1nnc(-c2ccccc2)o1 | . | . | 0% | .
COc1ccc(CNC(=O)C2CCN(S(=O)(=O)c3ccc(-c4nn[nH]n4)cc3)CC2)cc1 | 0% | 1% | 17% | -16%
CSCCC(NC(=O)c1cccc([N+](=O)[O-])c1)C(=O)O (stereo not given) | 2% | 0% | 25µM* | 8%
COc1cc2cc(CN(C(=O)NC3CCCCC3)C3CCCC3)c(=O)[nH]c2cc1OC | 0% | -1% | 25µM* | -19%
COc1c(O)c(=O)n2c3ccccc3c3ccnc1c32 | -3% | . | 0% | -28%

High-throughput results as filed in PubChem.
